aSyn yeast inh = inhibitors of alpha-synuclein toxicity in yeast. 0.14% of 370,000 active. Potency, µM (series often up to 46.1 µM), for the others: at the highest dose growth rescue (activation), usual class: activators. AID 652106. Yeast expressing alpha-synuclein, growth rescue, BacTiter-Glo, 24 h; further: potency means the concentration at half of the fitted maximal effect; % of control where 0% means no effect; nearly all actives have a fitted effect of over 65% in size
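Galactose-induced alpha-syn yeast (OD600=0.02, raffinose-pregrown) + pinned cpd, 24 hr, 30 deg C; growth by BacTiter-Glo luminescence. Growth restoration scores as activation.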
FUS suppressor = rescues growth of FUS-expressing yeast; S. cerevisiae FUS-expressing, growth rescue, OD600, 24 h; Potency, µM (top dose mostly 76.6 µM), actives largely listed as activators; 0.24% of 390,000 active;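 further: potency means the concentration at half of the fitted maximal effect; plate controls were DMSO vehicle for no effect and reference control for full effect; nearly all actives have a fitted effect of over 55% in size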
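Steps: raffinose overnight preculture; dilution to OD 0.005 in 2% galactose minimal medium; compound addition (concentration series); 24hr at 30C, 99% humidity; absorbance read at 600 nm.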
Abeta rescue = restores growth of yeast expressing A-beta42 peptide | yeast expressing A-beta42, growth rescue, OD600, 48 h; response scale: 0% DMSO, 100% iron-clioquinol control | Potency, µM (doses to about 46.1 µM), most hits filed as activators | 0.063% of 410,000 active | AID 1347071; further: potency means the concentration at half of the fitted maximal effect; nearly all actives have a fitted effect of over 55% in size
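Yeast growth medium received pinned compounds, then yeast cells expressing toxic A-beta were added; plates incubated at 30 C for 48 hr. Growth read as absorbance at 600 nm, normalized to DMSO and equimolar FeCl3 plus clioquinol controls.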
Akt phos inh = blocks phosphorylation of Akt | Neuro2A IGF-stimulated pAkt S473 HTRF, 20 min; active compounds read low | activity change, % for hits at 50 µM | 0.32% of 360,000 active; in the data active means activity change below about -80%; inconclusive means mostly about -51% to -80%; further: on the % scale 0 is the no-effect control and ±100 the full control effect
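Neuro2A cells (4,500/well, DMEM with 0.5% FBS) were treated with compound at a single 50 µM final concentration, stimulated with 6 nM IGF for 20 min at 37 °C, and lysed. Phospho-Akt Ser473 was read by HTRF as 665/615 ratio ×10^4.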
TDP43 rescue = rescues yeast growth from TDP-43 toxicity; Potency, µM (top dose mostly 46.1 µM), without a hit: at the highest dose growth rescue (activation), actives largely listed as activators; AID 652104; 1.8% of 410,000 active; TDP-43 expressing yeast growth rescue, BacTiter-Glo, 24 h; further: potency means the concentration at half of the fitted maximal effect; % of control where 0% means no effect; nearly all actives have a fitted effect of over 50% in size
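Luminescence from BacTiter-Glo reports growth of TDP-43-expressing yeast after 24 hr at 30 deg C with compound. Cells were raffinose-pregrown to mid-log, then seeded in galactose medium at OD600=0.02.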
* marks the source's active call; other numbers are inactive results; i = inactive; ? = inconclusive; . = not tested or not shown. Most compounds without a hit are left out; they make up all but 2.3% or so of the library. Unless noted, the call rests on the fitted dose curve; in most records, active means well fitted curve in the direction sought with a large enough effect; inconclusive means small, poorly fitted or top-dose-only effect, or another doubt; inactive means no such curve, though single readings can be large; an effect the other way counts as inactive or inconclusive.

SMILES | aSyn yeast inh | FUS suppressor | Abeta rescue | Akt phos inh | TDP43 rescue
COc1ccccc1CNC(=O)CCCn1c(=O)c2ccccc2n(Cc2ccccc2C#N)c1=O | . | i | i | . | -15%
COCCn1nnnc1C(C(C)C)N(Cc1ccccc1)Cc1cc2cc(OC)ccc2[nH]c1=O (configuration not stated) | 10% | ? | ? | i | 25%
CCOc1ccc(CCNC(=O)c2c(C)oc3ncn(CC(C)C)c(=O)c23)cc1 | . | i | i | . | 20µM*
COc1cccc(N2CCN(C3CC(=O)N(c4ccc(C)c(Cl)c4)C3=O)CC2)c1 (configuration not stated) | 8% | i | i | i | 9%
CC(C)(C)OC(=O)N1CCC(c2c(C(=O)N3CCCCC3)cnn2-c2ccccc2Cl)CC1 | . | i | i | . | 0%
Cc1nnc2sc(-c3csc4c3CCCC4)nn12 | -3% | ? | i | i | 13µM*
CCc1cccc(C)c1NC(=O)c1cc(S(=O)(=O)N2CCCCCC2)cn1C | . | i | i | . | 28%
CCCCCC1CCC(c2n[nH]c(=S)n2C)CC1 (configuration not stated) | 8% | i | ? | i | 14µM*
COc1ccc(CC(=O)NCCN2CCCC2)cc1 | -3% | i | i | -121%* | 3%
CCOC(=O)c1ccc(S(=O)(=O)Nc2cc(C(C)(C)C)no2)cc1 | 18% | i | i | i | 13µM*
Cc1ccc(NC(=O)NCCc2c(C)nn(C)c2C)c(Cl)c1 | . | i | i | . | 26%
Cc1ccc(NC(=O)CSc2nccn2-c2ccccc2)cc1 | . | i | i | . | ?
Cc1ccc(NC(=O)Cn2nnc(C(=O)Nc3ccc(C)c(C)c3)c2N)cc1 | 3% | 22µM* | i | i | 4%
Cc1ccc(SCc2nc(-c3ccccc3)no2)cc1 | -13% | i | i | i | 8%
CC(=O)OCP(C)(=O)COC(C)=O | -1% | i | i | -121%* | -3%
COc1cccc(C(=O)N(Cc2nc(-c3ccc(C)cc3)no2)C(C)C)c1 | 13% | i | i | -100%* | -23%
CCc1ccc(NC(=O)CSC2=Nc3ccccc3C3=NC(CCC(=O)NCc4ccccc4)C(=O)N23)cc1 (configuration not stated) | . | i | i | . | -21%
COc1ccccc1C(=O)NCCSc1c(C)[nH]c2ccccc12 | . | i | ? | . | 32µM*
Cc1c(C(=O)NCCSCc2ccc(F)cc2)cnn1-c1ccc(Cl)cc1 | 11% | i | i | i | 13µM*
COc1ccc(CNC(=O)c2cc3sccc3n2C)cc1 | . | i | i | . | 35µM*
O=C(Nc1ccc(F)c(F)c1)c1cc(S(=O)(=O)NC2CCCC2)ccc1F | . | i | i | . | 2%
Cc1ccc(Cc2c(-c3cccc(Cl)c3)nc3ccc(Cl)cn23)cc1 | 24% | i | i | i | 16µM*
COc1ccc(NC(=O)CC2C(=O)N(c3ccc(OC)cc3)C(=O)N2C2CCCCC2)cc1 (configuration not stated) | . | i | i | . | 15%
CC[C@@]1(c2ccccc2OC)ON(c2ccccc2C(F)(F)F)C1=O | 7% | i | i | i | 18µM*
COc1ccc(-n2nc(C(=O)NCC(=O)NCC3COc4ccccc4O3)c3ccccc3c2=O)cc1OC (configuration not stated) | 0% | 18µM* | i | i | -2%
SMILES | aSyn yeast inh | FUS suppressor | Abeta rescue | Akt phos inh | TDP43 rescue
Cc1ccc(C)c(NC(=O)Cn2c(=O)n(Cc3nc(C)no3)c(=O)c3cc4c(cc32)OCO4)c1 | . | i | i | . | 9%
Fc1ccc(NCc2ccccc2-c2nnc(-c3ccccc3Cl)o2)cc1 | . | i | i | . | 14%
CCCCC(=O)OC1=C(C(C)=O)N(Cc2ccccc2)S(=O)(=O)c2ccccc21 | . | i | i | . | ?
O=C(C1COc2ccccc2O1)N1CCN(c2nc3ccc([N+](=O)[O-])cc3s2)CC1 (configuration not stated) | -6% | i | i | i | ?
Cc1nnc(SCC(=O)NCc2ccc3c(c2)OCO3)s1 | -1% | i | i | i | -6%
CCOC(=O)c1c(NC(=O)COc2ccc(Br)cc2)sc2c1CCCC2 | . | i | i | . | 14%
O=[N+]([O-])c1cccc(S(=O)(=O)N2CCN(c3nc(-c4ccccc4)nc4ccccc34)CC2)c1 | 1% | . | . | . | .
COc1ccc(-c2nc3ccccc3n2Cc2ccc(C)cc2)cc1 | 10% | i | ? | i | 4%
CC(C)CS(=O)(=O)c1oc(-c2ccc(F)cc2)nc1S(=O)(=O)c1ccccc1 | . | i | i | . | 20µM*
COc1ccc(-c2cc(C(F)(F)F)c3c(=O)n(-c4ccccc4)[nH]c3n2)cc1 | . | i | i | . | 8.9µM*
COC(=O)C1CN(Cc2ccc(F)cc2)CCS(=O)(=O)N1Cc1cn(Cc2ccc(C)cc2)nn1 (configuration not stated) | . | i | . | . | .
Cc1ccc2[nH]c(C(=O)N3CCCC(Nc4ccc(F)cc4)C3)cc2c1 (configuration not stated) | 24% | ? | i | i | 22µM*
O=C(Nc1cc(Cl)cc(Cl)c1)c1ccc(F)c(S(=O)(=O)N2CCCC2)c1 | . | i | i | . | 18µM*
COc1ccc(CNc2oc(COc3cccc(C)c3)nc2C#N)cc1 | . | i | i | . | 22µM*
Cc1[nH]ccc(=O)c1OCC(=O)O | -1% | i | i | i | 8%
O=C1COc2cc(S(=O)(=O)CCC(=O)N3CCN(c4cccc(Cl)c4)CC3)c(Cl)cc2N1 | 1% | ? | i | . | 4%
O=C(NC(=S)NNC(=O)c1ccco1)c1ccc(Br)cc1 | ? | i | i | . | 3.5µM*
CCOc1ccc(NC(=O)N2CCN(S(=O)(=O)c3ccc4c(ccn4C)c3)CC2)cc1 | 0% | 40µM* | i | . | -21%
CCC(C)Sc1nc2c(c(=O)n1C)SC(C)C2 (configuration not stated) | -15% | i | i | i | 18µM*
COc1ccc(C(=O)NCCN2CCCC2)cc1 | 0% | i | i | i | 5%
COc1cc(Cl)c(C)cc1Nc1c2c(nc3ccccc13)CCC2 | . | i | i | . | -12%
CC(C)CN(C(=O)c1ccc(=O)n(C)n1)c1nc2ccccc2s1 | 0% | i | i | i | 16µM*
O=C(Nc1cc(C(F)(F)F)ccc1N1CCOCC1)c1cccnc1Cl | 4% | i | i | -111%* | 14%
CCCOc1ccc(CC(=O)NCC2(c3ccccc3)CCOCC2)cc1OC | 3% | ? | i | -117%* | 6%
O=S(=O)(Oc1ccc(C(=S)N2CCOCC2)cc1)c1ccc(Cl)cc1 | 3% | i | i | i | 18µM*

Bioassay records as filed in PubChem BioAssay.
